Shown are actives, neighbours in structure and some others; about 10% of the full set was active somewhere.
HEK cytotox: HEK 293 cell cytotoxicity | HEK 293 viability, ATP luminescence (CellTiter-Glo), 48-72 h | Potency, µM (top dose mostly 115 µM), for the others: at the top dose activity change, negative = cytotoxicity, actives largely listed as inhibitors | hit rate 6.6% among 94,000 | AID 1345083; further: on the % scale 0 is the no-effect control and ±100 the full control effect; nearly all actives have a fitted effect of over 60% in size
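Luminescence from cellular ATP, measured with CellTiter-Glo, indicates HEK 293 viability. Cells plated at 250 cells/well are treated with compound for 48 or 72 hr at 37 degree Celsius before reagent addition.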
NPR1 antag: human Npr1 receptor antagonism; P16066; HEK293 hNpr1 GloSensor cGMP, ANP-stimulated luminescence; Potency, µM (series often up to 46.3 µM), without a hit: top-dose activity change, negative = inhibition, most hits filed as inhibitors; hit rate 1.6% among 76,000; AID 1347048; calls by dose curve; further: on the % scale 0 is the no-effect control and ±100 the full control effect; nearly all actives have a fitted effect of over 60% in size
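HEK293 cells stably expressing human Npr1 and cGMP GloSensor pGS-40F, loaded 2 h with 2% GloSensor reagent, given compound 30 min at room temperature. Luminescence read before and 20 min after 0.1 nM hNppA.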
NIH3T3 tox: kills NIH 3T3 cells; NIH 3T3 viability, CellTiter-Glo ATP luminescence, 48-72 h; Potency, µM (highest dose often 96.7 µM), for the others: top-dose activity change, negative = cytotoxicity, actives largely listed as inhibitors; hit rate 4.3% among 94,000; AID 1345082; further: on the % scale 0 is the no-effect control and ±100 the full control effect; nearly all actives have a fitted effect of over 55% in size
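Cytotoxicity is measured as loss of cellular ATP: NIH 3T3 cells (400/well) are exposed to compound for 48 or 72 hr at 37 °C, then CellTiter-Glo luminescence is imaged after 10 min at room temperature.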
FLuc inh: inhibitors of firefly (Photinus pyralis) luciferase; Potency, µM (highest dose often 115 µM), hits mostly inhibitors; AID 1347043; purified P. pyralis luciferase, luminescence, biochemical; hit rate 2.5% among 76,000; P08659; further: on the % scale 0 is the no-effect control and ±100 the full control effect; nearly all actives have a fitted effect of over 65% in size
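Cell-free enzyme assay, 10nM P. pyralis luciferase, luciferin and ATP each at 10uM. Inhibition profiled over a 6-point titration, read as luminescence.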
GPT2 inh: blocks human glutamate pyruvate transaminase 2; Q8TD30; Recombinant GPT2, coupled pyruvate oxidase/HRP Amplex Red fluorescence; Potency, µM (series often up to 57.7 µM), for the others: at the highest dose activity change, negative = inhibition, actives largely listed as inhibitors; hit rate 0.25% among 100,000; further: on the % scale 0 is the no-effect control and ±100 the full control effect; nearly all actives have a fitted effect of over 60% in size
Target sequence (Q8TD30 whole entry, looked up): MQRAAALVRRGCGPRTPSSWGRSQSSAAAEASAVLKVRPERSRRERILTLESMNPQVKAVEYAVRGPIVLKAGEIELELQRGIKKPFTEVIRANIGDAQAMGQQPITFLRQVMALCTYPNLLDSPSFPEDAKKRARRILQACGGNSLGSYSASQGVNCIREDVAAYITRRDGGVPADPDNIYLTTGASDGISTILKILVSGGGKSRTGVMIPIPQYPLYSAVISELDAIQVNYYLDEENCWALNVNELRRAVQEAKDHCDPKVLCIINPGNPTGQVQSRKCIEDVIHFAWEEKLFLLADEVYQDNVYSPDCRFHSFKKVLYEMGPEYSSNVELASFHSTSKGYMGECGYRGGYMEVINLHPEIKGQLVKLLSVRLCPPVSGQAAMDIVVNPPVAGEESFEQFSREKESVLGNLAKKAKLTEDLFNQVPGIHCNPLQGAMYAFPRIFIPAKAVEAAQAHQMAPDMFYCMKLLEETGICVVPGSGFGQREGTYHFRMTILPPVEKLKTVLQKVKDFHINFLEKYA
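Fluorescence read-out: pyruvate from GPT2 turnover coupled to pyruvate oxidase, HRP and Amplex Red (0.2mM ThPP, 0.2U/mL PO and HRP, 50uM Amplex final). Substrates 250uM a-KG, 2mM L-alanine; enzyme 10ng/uL; 30 min RT.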
Npr1 antag conf: confirmation of human Npr1 natriuretic peptide receptor antagonists; shares compounds with NPR1 antag; HEK293 hNpr1 cGMP GloSensor luminescence, ANP-stimulated; Potency, µM (highest dose often 57.6 µM), for inactives: at the top dose activity change, negative = inhibition, most hits filed as inhibitors; hit rate 76% among 1,400; calls by dose curve; further: nearly all actives have a fitted effect of over 70% in size
Npr2 selectivity: hNpr2 antagonism, selectivity versus Npr1. hit rate 67% among 1,400. shares compounds with NPR1 antag. Potency, µM (series often up to 57.6 µM), for the others: at the top dose activity change, negative = inhibition, actives largely listed as inhibitors. HEK293 hNpr2 GloSensor cGMP luminescence, CNP-stimulated; calls by dose curve; further: nearly all actives have a fitted effect of over 70% in size
FLuc inh counter: inhibits firefly luciferase, false Npr1 antagonist flag. shares compounds with NPR1 antag. purified FLuc enzyme, luminescence, Km substrate. Potency, µM (highest dose often 57.6 µM), without a hit: at the top dose activity change, negative = inhibition, most hits filed as inhibitors. hit rate 0.7% among 1,400. AID 1347047; further: 0% is about no effect
GloSensor ctrl: reduces cGMP signal in GloSensor control cells; shares compounds with NPR1 antag; HEK293 GloSensor cGMP, SNP-stimulated, luminescence; Potency, µM (series often up to 57.6 µM), without a hit: at the highest dose activity change, negative = inhibition, actives largely listed as inhibitors; hit rate 69% among 1,400; calls by dose curve; further: on the % scale 0 is the no-effect control and ±100 the full control effect; nearly all actives have a fitted effect of over 70% in size
Active calls of the source: *; i = inactive; ? = inconclusive; . = no result given; ! = repeats disagree; [ ] = another dose, or the depositor's remark. Unless noted, the call rests on the fitted dose curve; in most records, active means well fitted curve in the direction sought with a large enough effect; inconclusive means small, poorly fitted or top-dose-only effect, or another doubt; inactive means no such curve, though single readings can be large; an effect the other way counts as inactive or inconclusive. Potency means the concentration at half of the fitted maximal effect.

SMILES | HEK cytotox | NPR1 antag | NIH3T3 tox | FLuc inh | GPT2 inh | Npr1 antag conf | Npr2 selectivity | FLuc inh counter | GloSensor ctrl
Cc1noc(-c2cn(C3CCCN(C(=O)c4cccc(Cl)c4)C3)nn2)n1 (centres undefined) | -6% | -8% | ? | i | -8% | . | . | . | .
Cc1csc(NC(=O)c2cnc3c(c2)N(C(=O)Cc2ccc(C(C)C)cc2)CCC3)n1 | 35µM* | 22µM* | ? | i | -2%[88.5 µM] | 31µM* | 35µM* | -13%[86.2 µM] | 28µM*
O=C(Nc1cccc(Cl)c1)C1CCN(c2cc(C(F)(F)F)ncn2)CC1 | ? | ? | ? | i | i | 24µM* | ? | 5% | ?
COc1cccc(CC(=O)N2CCCN(c3cc(-c4ccc(Br)cc4)[nH]n3)CC2)c1 | 45µM* | 11µM* | 35µM* | i | ? | 24µM* | 24µM* | -1% | 22µM*
O=C1COc2ccc(-c3cc(F)cc(F)c3)nc2CN1Cc1ccccc1 | ? | 1%[70.6 µM] | ? | i | -2%[88.5 µM] | . | . | . | .
CCc1ccc([S+](=O)([O-])c2nnn3c2nc(NCCCOC(C)C)c2ccccc23)cc1 | 0% | . | -10% | . | -8% | . | . | . | .
CC1Oc2ccc(NC(=O)Cc3cccs3)cc2CN(Cc2ccc(Cl)cc2)C1=O (centres undefined) | ? | 14µM* | 40µM* | i | -26% | 27µM* | 27µM* | 3% | 24µM*
COc1ncccc1-c1cnc2[nH]cc(CC(=O)Nc3cccc(Cl)c3)c2c1 | 32µM* | ? | ? | i | -8%[88.5 µM] | 40µM* | ? | 1%[86.2 µM] | 44µM*
COc1ccc(C(=O)Nc2ccc(-c3noc([C@@H]4CCCN4Cc4ccco4)n3)cn2)cc1 | ? | 13µM* | ? | i | 0% | 14µM* | 19µM* | ? | 17µM*
COCc1cc(N2CCC(c3cccc(OC)c3OC)C2)ncn1 (centres undefined) | ? | 3.2µM* | ? | i | i[11.5 µM] | 3.1µM* | 4.8µM* | -2% | 3.1µM*
CCN1CCN(C(=O)C2CCc3nnc(C4CCN([S+](C)(=O)[O-])CC4)n32)CC1 (centres undefined) | -16% | . | -17% | . | -6% | . | . | . | .
COc1ccc(C(=O)N2CCC3(CC2)C(OC)CN3c2cccc(F)c2)cc1F (centres undefined) | ? | 1% | ? | i | 1% | . | . | . | .
Cc1ccc(C2Cn3nnc(C(=O)N4CCN(C(=O)c5cc(Cl)ccc5F)CC4)c3CO2)cc1 (centres undefined) | ? | ? | ? | i | -8% | 15µM* | 19µM* | -2% | 17µM*
COc1cccc(CNC(=O)c2nc3cccnc3n(Cc3ccccc3)c2=O)c1 | ? | . | ? | . | i | . | . | . | .
O=C(C1CCCN1C(=O)Nc1ccccc1)N1CCC(N2CCCC2=O)CC1 (centres undefined) | 4% | . | i | . | ? | . | . | . | .
COCc1ccc2c(c1)c(OC(C)(C)C(=O)N1CCN(C)CC1)nn2Cc1ccccc1 | ? | -24%[70.6 µM] | ? | i | -6%[88.5 µM] | . | . | . | .
COc1ccccc1C(=O)N[C@@H]1CN(Cc2ccccn2)C[C@H]1CN(C)C | ? | 5% | -17% | i | i | . | . | . | .

Source: PubChem BioAssay
